Reference: PubChem BioAssay
Calls of active or inactive are those of the source. Unless noted, the rule behind the calls is not given here.

Columns and labels:
[1] = anti-His antibody binders, primary screen, artefact control for SMM control protein annotation, biochemical, small-molecule microarray, 635 nm fluorescence (AID 1128); details: anti-His Alexa647 antibody binding, higher = more signal;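 note: score merges feature fluorescence with signal-to-noise for each printed compound spot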
[2] = tested on: Human papillomavirus type 1a E7 protein (residues 1-88); experiment: HPV1a E7 small-molecule binders, primary screen, biochemical, small-molecule microarray, residues 1-88, 635 nm (AID 1129); details: small-molecule microarray binding, fluorescence 635 nm; higher = more signal
[3] = molecular target: Focal adhesion kinase 1 (Homo sapiens) (UniProt Q05397); experiment: small-molecule microarray binders of FAK, primary screen, biochemical, 635/667 nm fluorescence, BSA, DTT (AID 1130); details: PTK2 binding, 635 nm fluorescence, higher = more signal;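 note: composite of spot emission at 667 nm and signal to noise over triplicate slides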
Focal adhesion kinase 1 (Homo sapiens), sequence (Q05397 whole entry, looked up): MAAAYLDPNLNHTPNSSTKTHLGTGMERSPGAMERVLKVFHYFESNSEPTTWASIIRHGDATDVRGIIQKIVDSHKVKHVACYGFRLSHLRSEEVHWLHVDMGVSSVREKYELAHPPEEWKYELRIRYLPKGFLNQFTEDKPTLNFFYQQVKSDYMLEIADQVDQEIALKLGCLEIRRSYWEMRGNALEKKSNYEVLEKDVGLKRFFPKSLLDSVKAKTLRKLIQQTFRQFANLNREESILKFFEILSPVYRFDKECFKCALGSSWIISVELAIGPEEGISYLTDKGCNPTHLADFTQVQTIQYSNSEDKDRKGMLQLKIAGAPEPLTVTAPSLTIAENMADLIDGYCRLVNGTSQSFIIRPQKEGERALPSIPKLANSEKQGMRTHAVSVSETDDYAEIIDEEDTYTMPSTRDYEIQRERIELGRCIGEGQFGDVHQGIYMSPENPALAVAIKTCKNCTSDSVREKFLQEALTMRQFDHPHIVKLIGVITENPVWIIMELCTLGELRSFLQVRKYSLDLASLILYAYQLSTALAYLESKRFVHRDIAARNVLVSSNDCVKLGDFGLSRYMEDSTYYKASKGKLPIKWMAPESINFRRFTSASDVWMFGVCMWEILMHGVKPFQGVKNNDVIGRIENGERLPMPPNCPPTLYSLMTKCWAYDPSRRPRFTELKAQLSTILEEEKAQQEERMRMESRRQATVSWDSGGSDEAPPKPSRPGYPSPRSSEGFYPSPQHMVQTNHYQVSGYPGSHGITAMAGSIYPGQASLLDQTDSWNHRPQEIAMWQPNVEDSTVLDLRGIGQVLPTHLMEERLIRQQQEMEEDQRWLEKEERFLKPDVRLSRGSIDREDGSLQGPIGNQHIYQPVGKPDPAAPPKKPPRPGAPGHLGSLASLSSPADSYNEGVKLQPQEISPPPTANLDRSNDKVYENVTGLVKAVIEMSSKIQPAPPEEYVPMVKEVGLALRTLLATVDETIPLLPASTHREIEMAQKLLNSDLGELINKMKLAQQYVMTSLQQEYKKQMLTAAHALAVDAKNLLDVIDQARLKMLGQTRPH

[4] = tested on: Fibrinogen (Alexa647-labelled); experiment: fibrinogen binders on compound microarrays, profiling panel, artefact control for SMM control-protein annotation, biochemical, small-molecule microarray, 635/667 nm fluorescence (AID 1131); details: fibrinogen-A647 binding fluorescence, higher = more signal;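 note: z-score merges 667 nm fluorescence with per-spot signal-to-noise over triplicate slides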
[5] = molecular target: Follistatin (Homo sapiens) (UniProt P19883); experiment: follistatin binders on small-molecule microarrays, primary screen, biochemical, small-molecule microarray, 635/667 nm fluorescence (AID 1132); details: FST binding, 635 nm fluorescence, higher = more signal
Follistatin (Homo sapiens), sequence (P19883 whole entry, looked up): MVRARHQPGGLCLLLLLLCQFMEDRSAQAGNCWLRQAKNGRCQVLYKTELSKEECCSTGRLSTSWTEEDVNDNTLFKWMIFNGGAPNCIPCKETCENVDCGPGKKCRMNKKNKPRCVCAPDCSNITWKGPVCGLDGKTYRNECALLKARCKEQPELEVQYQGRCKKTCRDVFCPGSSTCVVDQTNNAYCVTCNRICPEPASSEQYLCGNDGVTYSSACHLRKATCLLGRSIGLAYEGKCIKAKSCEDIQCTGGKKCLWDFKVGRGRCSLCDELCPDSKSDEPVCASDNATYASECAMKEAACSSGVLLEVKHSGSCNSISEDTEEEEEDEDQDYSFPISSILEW

[6] = molecular target: Fibroblast growth factor 2 (Homo sapiens) (UniProt P09038); experiment: FGF2 binders on small-molecule microarrays, primary screen, biochemical, small-molecule microarray, 635/667 nm fluorescence (AID 1133); details: small-molecule microarray binding, FGF2, fluorescence 635/667; higher = more signal
Fibroblast growth factor 2 (Homo sapiens), sequence (P09038 whole entry, looked up): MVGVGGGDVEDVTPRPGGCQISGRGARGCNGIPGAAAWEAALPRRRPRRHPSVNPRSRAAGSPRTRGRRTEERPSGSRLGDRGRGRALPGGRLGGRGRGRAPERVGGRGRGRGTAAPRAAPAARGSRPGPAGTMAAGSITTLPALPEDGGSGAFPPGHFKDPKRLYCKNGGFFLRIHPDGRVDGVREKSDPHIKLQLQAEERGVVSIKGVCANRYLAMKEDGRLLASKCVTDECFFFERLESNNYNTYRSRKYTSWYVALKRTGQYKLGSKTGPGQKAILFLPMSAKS

[7] = mitochondrial membrane potential change in A549 cells, profiling panel, cell-based, JC-1 fluorescence, basal, 24 h, 100 nL (AID 1138); details: higher = more signal;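 note: A549 lung adenocarcinoma cells under basal conditions with no added stimulus; test concentration not given here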
Lefty1 = Lefty1 binders on small-molecule microarrays, primary screen, biochemical, small-molecule microarray, 635/667 nm fluorescence (AID 1139); details: small-molecule microarray binding, fluorescence 635/667; higher = more signal
[8] = tested on: wheat germ agglutinin (Triticum aestivum), Alexa647-labelled; experiment: wheat germ agglutinin binders on compound microarrays, profiling panel, artefact control for SMM control-protein annotation, biochemical, small-molecule microarray, 635/667 nm fluorescence (AID 1140); details: WGA-A647 binding, 635 nm fluorescence, higher = more signal;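 note: score merges 667 nm feature emission with signal to noise over triplicate slides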
[9] = molecular target: Luciferin 4-monooxygenase (Photinus pyralis) (UniProt P08659); experiment: firefly luciferase enzyme inhibitors, primary screen, biochemical, luminescence, purified enzyme, 2006 set (AID 1141); details: SteadyGlo luminescence, 30 min, higher = more signal, called active from +8 up or from −8 down;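 note: cell-free assay with purified firefly luciferase at 100 ng per well in PBS; test concentration not given here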
Luciferin 4-monooxygenase (Photinus pyralis), sequence (P08659 whole entry, looked up): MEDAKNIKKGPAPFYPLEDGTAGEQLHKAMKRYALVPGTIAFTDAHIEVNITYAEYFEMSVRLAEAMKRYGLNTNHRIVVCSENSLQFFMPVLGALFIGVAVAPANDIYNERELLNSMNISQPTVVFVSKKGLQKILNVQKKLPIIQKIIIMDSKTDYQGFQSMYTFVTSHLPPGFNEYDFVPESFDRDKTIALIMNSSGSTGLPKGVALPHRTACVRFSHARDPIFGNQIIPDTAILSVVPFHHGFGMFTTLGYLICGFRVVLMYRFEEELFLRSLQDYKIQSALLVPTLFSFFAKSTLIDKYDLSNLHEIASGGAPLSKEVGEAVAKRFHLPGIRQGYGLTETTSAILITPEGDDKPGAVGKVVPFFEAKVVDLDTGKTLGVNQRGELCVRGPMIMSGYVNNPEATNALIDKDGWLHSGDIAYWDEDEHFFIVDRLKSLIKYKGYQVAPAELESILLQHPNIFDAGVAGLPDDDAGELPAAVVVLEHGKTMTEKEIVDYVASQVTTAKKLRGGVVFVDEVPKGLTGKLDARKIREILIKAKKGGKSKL

[10] = tested on: Wnt5a (protein binding on small-molecule microarray); experiment: Wnt5a binders on small-molecule microarray, primary screen, biophysical, 635/667 nm fluorescence (AID 1142); details: 635 nm fluorescence, higher = more signal;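 note: fluorescence read at 667 nm with signal to noise per printed feature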
[11] = cell viability in Huh7 cells, primary screen, cytotoxicity control for HCV replication inhibitor project, CellTiter-Glo luminescence, basal, 48 h (AID 1143); details: Huh7 HCV replicon, higher = more signal, called active from +8 up or from −8 down;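 note: Huh7 hepatoma cells carrying a hepatitis C replication reporter with no stimulus; test concentration not given here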
[12] = P. aeruginosa biofilm formation inhibitors, primary screen, PAO1 strain, BacTiter-Glo luminescence, LB-PBS (AID 1144); details: 12 h, higher = more signal
[13] = CREB reporter modulators without forskolin, primary screen, cell-based, PC12, CRE-LacZ reporter, unstimulated (AID 1145); details: no forskolin, luminescence, 4.5 h, higher = more signal, called active from +8 up or from −8 down
[14] = CREB reporter modulators under forskolin, primary screen, cell-based, PC12, CRE-LacZ reporter, forskolin-stimulated (AID 1146); details: luminescence, 4.5 h, higher = more signal, called active from +8 up or from −8 down;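 note: PC12 cells with 6xCRE LacZ reporter stimulated by forskolin 10 µM; beta-galactosidase reporter signal reflecting CREB driven transcription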
[15] = molecular target: Streptavidin (Streptomyces avidinii) (UniProt P22629); experiment: streptavidin binders on small-molecule microarray, primary screen, artefact control for SMM compound annotation, biophysical, 635/667 nm fluorescence (AID 1147); details: streptavidin binding, higher = more signal;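 note: signal reflects streptavidin binding to arrayed compounds as a control protein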
Streptavidin (Streptomyces avidinii), sequence (P22629 whole entry, looked up): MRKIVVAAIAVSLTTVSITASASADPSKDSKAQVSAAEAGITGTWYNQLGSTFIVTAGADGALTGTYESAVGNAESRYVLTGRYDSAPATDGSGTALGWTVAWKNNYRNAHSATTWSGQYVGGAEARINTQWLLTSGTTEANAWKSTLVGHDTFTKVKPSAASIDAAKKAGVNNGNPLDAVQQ

[16] = small-molecule binders of probe aInhba, primary screen, biochemical, small-molecule microarray, 635/667 nm fluorescence (AID 1148); details: higher = more signal;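 note: score merges 667nm spot fluorescence with signal-to-noise for antibody binding to printed compounds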
Torsin-1A (Homo sapiens) [17] = molecular target: Torsin-1A (Homo sapiens) (UniProt O14656); experiment: torsin A binders from cell lysate, primary screen, small-molecule microarray, wild-type, 635/667 nm (AID 1149); details: COS7 hTOR1A-WT lysate, 635 nm fluorescence, higher = more signal
Torsin-1A (Homo sapiens), sequence (O14656 whole entry, looked up): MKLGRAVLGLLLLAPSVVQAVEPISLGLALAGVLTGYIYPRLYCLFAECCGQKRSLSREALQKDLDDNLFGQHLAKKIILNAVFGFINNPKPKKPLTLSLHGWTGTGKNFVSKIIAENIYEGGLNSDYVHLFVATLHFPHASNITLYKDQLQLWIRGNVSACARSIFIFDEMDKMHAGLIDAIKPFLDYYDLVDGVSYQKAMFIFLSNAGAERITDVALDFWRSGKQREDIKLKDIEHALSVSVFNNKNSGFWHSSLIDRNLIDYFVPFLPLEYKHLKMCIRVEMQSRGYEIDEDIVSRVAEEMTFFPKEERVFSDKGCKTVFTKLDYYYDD

Torsin-1A (Homo sapiens) [18] = molecular target: Torsin-1A (Homo sapiens) (UniProt O14656); experiment: small-molecule binders of mutant TOR1A in lysate, primary screen, cell lysate, small-molecule microarray, COS7 lysate, 635/667 nm fluorescence (AID 1150); details: COS7 hTOR1A mutant lysate, 635 nm fluorescence, higher = more signal;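 note: score pools 667 nm emission and signal to noise measuring lysate protein binding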
[19] = tested on: Sonic hedgehog protein (Shh); experiment: small-molecule binders of Shh protein, primary screen, biochemical, small-molecule microarray, 635/667 nm fluorescence (AID 1151); details: small-molecule microarray binding, 635 nm fluorescence; higher = more signal;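 note: Shh protein binding to compounds spotted on small-molecule microarray slides; score combines spot fluorescence intensity with signal-to-noise across triplicate slides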

SMILES	composite z-score [1]	composite z-score [2]	composite z-score [3]	composite z-score [4]	composite z-score [5]	composite z-score [6]	z-score [7]	composite z-score (Lefty1)	composite z-score [8]	z-score [9]	composite z-score [10]	z-score [11]	z-score [12]	z-score [13]	z-score [14]	composite z-score [15]	composite z-score [16]	composite z-score (Torsin-1A (Homo sapiens) [17])	composite z-score (Torsin-1A (Homo sapiens) [18])	composite z-score [19]
O=C1O[C@@H](c2ccccc2)[C@@H](c2ccccc2)N2[C@@H](c3ccc(OCCO)cc3)[C@]3(C(=O)Nc4ccc(C#CC5(O)CCCCCC5)cc43)[C@@H](C(=O)Nc3nc4ccccc4s3)[C@H]12	0.0141	1.24	0.676	0.964	1.33	1.54	-2.12	1.22	1.09	-2.6 (inactive)	0.41	-1.6 (inactive)	-0.213 (inactive)	0.685 (inactive)	-0.0048 (inactive)	1.44	0.0945	1.14	0.985	1.11
CCCC=C(CCC)[C@@H](NC(=O)OCC(C)C)c1ccc(C(=O)OC)cc1	0.403	0.717	1.16	0.441	-0.133	0.462	0.744	0.704	0.0477	2.34 (inactive)	-0.0326	-1.07 (inactive)	0.3 (inactive)	-1.72 (inactive)	0.291 (inactive)	0.153	-0.154	0.841	0.104	0.23
COc1ccc(C(O)C2C=CC3C(=O)N(c4ccccc4)C(=O)C3N2Nc2ccc([N+](=O)[O-])cc2)c2ccccc12 (stereo not given)	0.57	1.25	0.846	1	0.91	0.54	-1.56	0.0679	1.21	1.19 (inactive)	0.328	-0.8 (inactive)	-0.557 (inactive)	-0.228 (inactive)	-0.838 (inactive)	1.86	0.12	0.771	0.163	0.0892
CCCC[C@H]1OB(O)C[C@H]2C1=C(COc1ccccc1)C[C@H]1C(=O)C=CC(=O)[C@H]12	0.219	0.398	0.628	0.951	1.06	0.696	1.04	1	0.22	-2.36 (inactive)	0.119	-0.578 (inactive)	-0.327 (inactive)	6.38 (inactive)	2.07 (inactive)	0.0073	-0.158	0.372	0.274	1.38
CN(C)CCCNC(=O)[C@@]1(C)c2ccccc2C(=O)N(Cc2ccc(OC(F)(F)F)cc2)[C@H]1c1ccc(CO)cc1	0.117	0.365	0.37	0.294	0.948	0.389	-0.664	-0.425	0.668	0.14 (inactive)	-0.13	-2.14 (inactive)	-1.04 (inactive)	1.06 (inactive)	-0.175 (inactive)	-1.04	0.0778	-0.924	0.332	0.447
COCCOC(=O)N1C(=O)[C@@]2(c3cc(C#CCCO)ccc31)[C@H](C(N)=O)[C@H]1C(=O)O[C@H](c3ccccc3)[C@H](c3ccccc3)N1[C@@H]2c1ccccc1OCCO	3.07	1.21	0.425	0.897	1.19	0.516	-0.256	0.673	0.713	-0.683 (inactive)	0.119	-3.54 (inactive)	0.00875 (inactive)	0.0695 (inactive)	-0.29 (inactive)	0.612	0.017	0.69	0.791	1.13
CC[C@@H]1C=C(C(=O)O)[C@H](c2ccc(OC)cc2)N1S(=O)(=O)c1ccc(C)cc1	-0.0418	0.521	0.359	-0.342	-0.055	-0.477	0.0749	0.112	0.164	1.04 (inactive)	0.0237	-1.09 (inactive)	1.01 (inactive)	0.0798 (inactive)	0.0935 (inactive)	0.114	-0.016	-0.579	0.316	-0.236
CO[C@H]1O[C@H](CO)[C@@H](OC(=O)Nc2ccc3c(c2)OCO3)[C@H](OC(=O)Nc2ccccc2-c2ccccc2)[C@H]1OC(=O)Nc1ccccc1-c1ccccc1	1.73	1.26	1.17	0.435	0.694	0.819	-0.559	-0.152	0.331	-1.22 (inactive)	1.07	-5.61 (inactive)	-0.378 (inactive)	1.5 (inactive)	-1.05 (inactive)	0.2	0.196	0.384	1.55	0.333
O=C1C[C@@](C(=O)NC2CC2)(c2ccc([N+](=O)[O-])cc2)[C@@H](c2ccc(CO)cc2)N1C1CCCCC1	2.79	1.23	0.333	0.122	1.3	1.64	-0.282	0.894	0.407	0.997 (inactive)	0.755	-5.6 (inactive)	-2.4 (inactive)	0.118 (inactive)	-0.0595 (inactive)	-0.124	-0.212	-0.204	0.466	2.18
COCC(=C=CC[C@H](O)c1ccccc1OCCO)C[C@H](O)COCc1ccccc1	2.34	1.19	0.516	0.272	0.792	0.659	1.26	0.632	0.0903	-1.06 (inactive)	1.16	-0.729 (inactive)	1.27 (inactive)	5.1 (inactive)	0.497 (inactive)	0.259	0.0541	1.29	1.13	1.73
